# The full data set covers some 7,900 targets. This sample favours those with a hit. About 0.6% of all pairs of compound and target were hits. Unmarked numbers belong to inactive results.
# Experiments:
# Test in all cases: log2 fold change, soluble protein after heating vs DMSO (PISA); higher = thermal stabilisation; K562 cells, 10 uM, 30 min; active = over 0.2 and 3.5 SD of the protein, either way, in both replicates (recomputed)
# [1] = compound: COC1=CC=C(C=C1)CN2C=CC3=C2C=C(C=C3)C(=O)NO
# In short: (§1)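 Values are thermal stability changes relative to control samples and are taken from duplicates. They are stated as log2 fold changes. Before quantification by TMTpro 16plex LC-MS/MS with equalised channel sums, K562 cells at 2×10^6 cells/mL were treated with 10 μM compound for 30 min, heated in aliquots for 3 min across 48°C-58°C, pooled, extracted in PBS with 0.5% NP-40 at 4°C, and centrifuged at 21,000xg for 90 min to give the soluble supernatant.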
# filanesib = compound: CON(C)C(=O)N1N=C(c2cc(F)ccc2F)S[C@@]1(CCCN)c1ccccc1 [filanesib]
# In short: as §1
# zotarolimus = compound: CO[C@H]1C[C@@H]2CC[C@@H](C)[C@@](O)(O2)C(=O)C(=O)N2CCCC[C@H]2C(=O)O[C@H]([C@H](C)C[C@@H]2CC[C@H](n3cnnn3)[C@H](OC)C2)CC(=O)[C@H](C)/C=C(\C)[C@@H](O)[C@@H](OC)C(=O)[C@H](C)C[C@H](C)/C=C/C=C/C=C/1C [zotarolimus]
# In short: as §1
# idasanutlin = compound: COc1cc(C(=O)O)ccc1NC(=O)[C@@H]1N[C@@H](CC(C)(C)C)[C@](C#N)(c2ccc(Cl)cc2F)[C@H]1c1cccc(Cl)c1F [idasanutlin]
# In short: as §1
# alisertib = compound: COc1cc(Nc2ncc3c(n2)-c2ccc(Cl)cc2C(c2c(F)cccc2OC)=NC3)ccc1C(=O)O [alisertib]
# In short: as §1
# [2] = compound: COc1cc2nc(-c3cc(F)ccc3O)nc(N[C@@H]3CNC[C@H]3C(C)(C)O)c2cc1OC
# In short: as §1
# gefitinib = compound: COc1cc2ncnc(Nc3ccc(F)c(Cl)c3)c2cc1OCCCN1CCOCC1 [gefitinib]
# In short: as §1
# [3] = compound: COc1cccc2cc(-c3nc([C@H]4CC[C@H](C(=O)O)CC4)n4ncnc(N)c34)[nH]c12
# In short: as §1
# lapatinib = compound: CS(=O)(=O)CCNCc1ccc(-c2ccc3ncnc(Nc4ccc(OCc5cccc(F)c5)c(Cl)c4)c3c2)o1 [lapatinib]
# In short: as §1
# pictilisib = compound: CS(=O)(=O)N1CCN(Cc2cc3nc(-c4cccc5[nH]ncc45)nc(N4CCOCC4)c3s2)CC1 [pictilisib]
# In short: as §1
# [4] = compound: CS(=O)(=O)c1ccc(-c2cnc(N)c(C(=O)Nc3ccccc3)n2)cc1
# In short: as §1
# crizotinib = compound: C[C@@H](Oc1cc(-c2cnn(C3CCNCC3)c2)cnc1N)c1c(Cl)ccc(F)c1Cl [crizotinib]
# In short: as §1
# [5] = compound: C[C@@H]1COCCN1C2=NC(=NC(=C2)C3(CC3)S(=O)(=O)C)C4=C5C=CNC5=CC=C4
# In short: as §1
# [6] = compound: C[C@H](C1=CC=C(C=C1)C(=O)NC2=C3C=CNC3=NC=C2)N
# In short: as §1
# duvelisib = compound: C[C@H](Nc1ncnc2nc[nH]c12)c1cc2cccc(Cl)c2c(=O)n1-c1ccccc1 [duvelisib]
# In short: as §1
# gandotinib = compound: Cc1cc(Nc2cc(CN3CCOCC3)c3nc(C)c(Cc4ccc(Cl)cc4F)n3n2)n[nH]1 [gandotinib]
# In short: as §1
# [7] = compound: Cc1cc(SCc2sc(-c3ccc(C(F)(F)F)cc3)nc2C)ccc1OCC(=O)O
# In short: as §1
# doramapimod = compound: Cc1ccc(-n2nc(C(C)(C)C)cc2NC(=O)Nc2ccc(OCCN3CCOCC3)c3ccccc23)cc1 [doramapimod]
# In short: as §1
# ispinesib = compound: Cc1ccc(C(=O)N(CCCN)[C@@H](c2nc3cc(Cl)ccc3c(=O)n2Cc2ccccc2)C(C)C)cc1 [ispinesib]
# In short: as §1
# tozasertib = compound: Cc1cc(Nc2cc(N3CCN(C)CC3)nc(Sc3ccc(NC(=O)C4CC4)cc3)n2)n[nH]1 [tozasertib]
# In short: as §1
# Sequence of UniProt P69905 (P69905 whole entry, looked up): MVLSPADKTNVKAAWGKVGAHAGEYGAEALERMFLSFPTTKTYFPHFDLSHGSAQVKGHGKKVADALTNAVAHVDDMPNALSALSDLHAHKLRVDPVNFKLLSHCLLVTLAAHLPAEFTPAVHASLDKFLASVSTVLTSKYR
# Sequence of UniProt Q9Y613 (Q9Y613 whole entry, looked up): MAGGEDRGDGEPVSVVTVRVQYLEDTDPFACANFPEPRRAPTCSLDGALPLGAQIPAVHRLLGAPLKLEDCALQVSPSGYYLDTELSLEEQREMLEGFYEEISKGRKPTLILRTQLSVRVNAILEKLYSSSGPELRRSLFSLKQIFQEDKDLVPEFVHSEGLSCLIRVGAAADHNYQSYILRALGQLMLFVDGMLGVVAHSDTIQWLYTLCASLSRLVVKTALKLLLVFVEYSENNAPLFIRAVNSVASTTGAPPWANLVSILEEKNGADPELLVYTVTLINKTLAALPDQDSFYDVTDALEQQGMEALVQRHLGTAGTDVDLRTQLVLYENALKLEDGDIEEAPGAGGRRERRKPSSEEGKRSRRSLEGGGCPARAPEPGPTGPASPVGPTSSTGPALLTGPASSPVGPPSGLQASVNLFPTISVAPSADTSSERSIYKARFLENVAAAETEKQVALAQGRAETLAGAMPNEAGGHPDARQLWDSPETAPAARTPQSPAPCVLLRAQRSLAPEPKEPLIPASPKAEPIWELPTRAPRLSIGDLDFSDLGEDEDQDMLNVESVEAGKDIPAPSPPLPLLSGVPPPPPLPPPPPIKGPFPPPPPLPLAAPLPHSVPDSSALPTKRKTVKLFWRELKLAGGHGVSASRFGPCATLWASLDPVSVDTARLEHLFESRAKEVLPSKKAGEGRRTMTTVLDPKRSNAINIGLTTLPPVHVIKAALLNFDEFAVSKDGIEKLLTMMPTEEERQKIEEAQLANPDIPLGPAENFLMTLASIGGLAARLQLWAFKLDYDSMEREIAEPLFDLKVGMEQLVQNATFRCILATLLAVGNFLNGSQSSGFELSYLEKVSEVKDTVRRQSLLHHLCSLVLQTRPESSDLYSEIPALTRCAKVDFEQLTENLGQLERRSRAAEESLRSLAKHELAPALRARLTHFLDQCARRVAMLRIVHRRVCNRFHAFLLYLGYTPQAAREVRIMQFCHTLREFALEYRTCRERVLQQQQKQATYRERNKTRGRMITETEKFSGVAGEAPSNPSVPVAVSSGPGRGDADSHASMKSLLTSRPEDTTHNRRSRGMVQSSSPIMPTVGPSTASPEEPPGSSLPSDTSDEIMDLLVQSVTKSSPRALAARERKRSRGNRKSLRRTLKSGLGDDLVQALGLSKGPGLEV
# Sequence of UniProt P30711 (P30711 whole entry, looked up): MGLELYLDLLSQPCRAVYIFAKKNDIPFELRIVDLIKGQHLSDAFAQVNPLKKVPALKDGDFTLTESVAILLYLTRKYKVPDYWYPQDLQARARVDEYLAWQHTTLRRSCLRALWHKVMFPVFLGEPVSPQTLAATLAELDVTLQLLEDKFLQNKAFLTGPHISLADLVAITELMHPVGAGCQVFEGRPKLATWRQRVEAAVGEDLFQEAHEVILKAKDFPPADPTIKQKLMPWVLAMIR
# Sequence of UniProt Q13907 (Q13907 whole entry, looked up): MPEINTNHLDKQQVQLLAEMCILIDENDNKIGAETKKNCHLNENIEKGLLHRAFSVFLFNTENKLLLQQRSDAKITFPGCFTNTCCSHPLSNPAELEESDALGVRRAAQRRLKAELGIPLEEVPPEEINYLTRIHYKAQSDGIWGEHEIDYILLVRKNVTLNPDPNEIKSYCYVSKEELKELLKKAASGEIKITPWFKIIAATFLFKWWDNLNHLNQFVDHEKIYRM
# Sequence of UniProt Q14687 (Q14687 whole entry, looked up): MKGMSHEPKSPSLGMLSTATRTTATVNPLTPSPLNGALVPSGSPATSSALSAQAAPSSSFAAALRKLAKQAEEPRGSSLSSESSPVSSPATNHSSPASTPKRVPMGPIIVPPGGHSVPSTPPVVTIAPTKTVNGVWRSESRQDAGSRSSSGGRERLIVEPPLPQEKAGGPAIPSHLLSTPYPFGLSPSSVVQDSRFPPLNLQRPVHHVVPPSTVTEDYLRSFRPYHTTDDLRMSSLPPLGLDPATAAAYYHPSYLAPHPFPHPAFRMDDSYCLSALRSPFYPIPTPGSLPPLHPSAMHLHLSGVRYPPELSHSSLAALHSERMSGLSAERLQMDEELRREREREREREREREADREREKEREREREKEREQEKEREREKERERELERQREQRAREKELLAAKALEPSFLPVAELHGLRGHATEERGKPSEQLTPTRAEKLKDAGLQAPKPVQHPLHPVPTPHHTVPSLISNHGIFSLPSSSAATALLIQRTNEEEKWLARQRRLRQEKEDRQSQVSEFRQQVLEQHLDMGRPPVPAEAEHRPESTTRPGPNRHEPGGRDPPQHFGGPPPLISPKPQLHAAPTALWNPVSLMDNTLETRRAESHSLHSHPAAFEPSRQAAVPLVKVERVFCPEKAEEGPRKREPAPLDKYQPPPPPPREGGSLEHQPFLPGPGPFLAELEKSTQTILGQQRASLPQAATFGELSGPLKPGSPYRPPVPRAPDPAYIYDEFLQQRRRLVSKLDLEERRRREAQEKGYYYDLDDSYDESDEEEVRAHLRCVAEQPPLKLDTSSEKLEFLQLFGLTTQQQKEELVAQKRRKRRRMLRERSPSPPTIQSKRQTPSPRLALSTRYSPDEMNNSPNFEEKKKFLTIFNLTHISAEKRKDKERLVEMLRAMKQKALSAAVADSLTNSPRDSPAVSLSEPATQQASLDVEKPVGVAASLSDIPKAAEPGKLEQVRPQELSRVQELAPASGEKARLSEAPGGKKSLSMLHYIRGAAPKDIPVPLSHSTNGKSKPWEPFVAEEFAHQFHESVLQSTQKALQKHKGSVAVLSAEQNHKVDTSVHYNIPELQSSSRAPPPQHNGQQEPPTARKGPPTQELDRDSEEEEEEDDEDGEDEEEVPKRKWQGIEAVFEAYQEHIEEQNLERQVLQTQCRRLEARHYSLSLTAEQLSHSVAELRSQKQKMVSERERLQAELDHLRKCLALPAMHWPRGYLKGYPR
# Sequence of UniProt Q53R41 (Q53R41 whole entry, looked up): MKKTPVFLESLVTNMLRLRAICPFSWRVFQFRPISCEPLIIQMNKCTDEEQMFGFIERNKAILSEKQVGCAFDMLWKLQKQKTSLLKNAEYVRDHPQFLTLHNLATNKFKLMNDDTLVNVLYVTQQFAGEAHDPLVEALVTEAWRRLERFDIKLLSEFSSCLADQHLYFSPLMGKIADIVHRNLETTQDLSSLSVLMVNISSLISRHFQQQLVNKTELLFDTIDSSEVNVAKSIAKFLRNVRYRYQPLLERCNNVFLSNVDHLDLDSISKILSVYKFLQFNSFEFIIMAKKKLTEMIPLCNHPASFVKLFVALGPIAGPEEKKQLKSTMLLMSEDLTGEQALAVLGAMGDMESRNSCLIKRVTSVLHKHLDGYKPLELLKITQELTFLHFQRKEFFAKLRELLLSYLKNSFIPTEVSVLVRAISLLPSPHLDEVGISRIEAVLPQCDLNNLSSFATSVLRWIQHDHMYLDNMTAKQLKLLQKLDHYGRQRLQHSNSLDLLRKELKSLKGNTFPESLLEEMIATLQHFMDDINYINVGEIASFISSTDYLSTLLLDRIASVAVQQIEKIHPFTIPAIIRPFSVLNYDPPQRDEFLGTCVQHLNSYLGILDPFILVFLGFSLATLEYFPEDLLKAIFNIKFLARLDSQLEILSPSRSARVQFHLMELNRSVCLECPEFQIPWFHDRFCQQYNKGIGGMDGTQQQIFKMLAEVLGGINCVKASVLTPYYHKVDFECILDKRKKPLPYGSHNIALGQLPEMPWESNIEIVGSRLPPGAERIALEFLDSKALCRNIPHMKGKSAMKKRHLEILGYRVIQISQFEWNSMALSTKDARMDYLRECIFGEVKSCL
# Sequence of UniProt Q9Y248 (Q9Y248 whole entry, looked up): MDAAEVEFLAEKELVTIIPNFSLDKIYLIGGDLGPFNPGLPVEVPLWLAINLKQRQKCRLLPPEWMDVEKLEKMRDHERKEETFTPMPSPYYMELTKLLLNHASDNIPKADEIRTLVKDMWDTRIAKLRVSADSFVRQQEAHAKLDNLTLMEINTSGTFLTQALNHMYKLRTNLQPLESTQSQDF
# Sequence of UniProt Q13227 (Q13227 whole entry, looked up): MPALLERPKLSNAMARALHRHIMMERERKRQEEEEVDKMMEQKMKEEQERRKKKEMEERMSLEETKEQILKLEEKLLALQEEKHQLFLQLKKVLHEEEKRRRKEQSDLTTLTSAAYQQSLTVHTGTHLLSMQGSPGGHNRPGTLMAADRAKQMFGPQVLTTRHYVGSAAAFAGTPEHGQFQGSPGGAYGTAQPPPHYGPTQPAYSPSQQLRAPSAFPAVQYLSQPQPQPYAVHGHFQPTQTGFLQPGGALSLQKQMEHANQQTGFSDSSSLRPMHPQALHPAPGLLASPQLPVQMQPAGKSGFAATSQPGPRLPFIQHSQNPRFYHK
# Sequence of UniProt Q9H6D7 (Q9H6D7 whole entry, looked up): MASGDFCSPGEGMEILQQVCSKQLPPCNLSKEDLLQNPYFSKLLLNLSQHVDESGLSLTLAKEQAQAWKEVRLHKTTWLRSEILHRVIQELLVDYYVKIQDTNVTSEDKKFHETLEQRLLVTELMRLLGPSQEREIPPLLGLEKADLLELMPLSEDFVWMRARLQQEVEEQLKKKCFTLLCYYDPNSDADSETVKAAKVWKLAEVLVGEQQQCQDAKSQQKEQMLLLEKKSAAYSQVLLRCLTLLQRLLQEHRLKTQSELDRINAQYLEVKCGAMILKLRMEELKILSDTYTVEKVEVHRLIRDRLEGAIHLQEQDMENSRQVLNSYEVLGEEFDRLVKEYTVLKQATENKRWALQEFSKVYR
Target,log2 fold change [1],log2 fold change (filanesib),log2 fold change (zotarolimus),log2 fold change (idasanutlin),log2 fold change (alisertib),log2 fold change [2],log2 fold change (gefitinib),log2 fold change [3],log2 fold change (lapatinib),log2 fold change (pictilisib),log2 fold change [4],log2 fold change (crizotinib),log2 fold change [5],log2 fold change [6],log2 fold change (duvelisib),log2 fold change (gandotinib),log2 fold change [7],log2 fold change (doramapimod),log2 fold change (ispinesib),log2 fold change (tozasertib)
FHOD1 (UniProt Q9Y613),-0.044,0.084,0.095,0.127,-0.161,0.186,-0.005,-0.253,0.014,0.01,0.033,-0.107,-0.174,0.58 (active),-0.121,0.105,0.085,0.235,-0.193,–
HBA1 (UniProt P69905),-0.037,0.02,0.068,-0.044,-0.093,-0.154,0.032,0.079,0.036,-0.088,0.009,0.097,0.213,-0.058,0.094,0.025,0.004,0,0.24,0.081
GALC (UniProt P54803),0.007,-0.017,-0.071,-0.121,0.049,0.099,-0.014,0.066,0.042,0.159,0.03,-0.023,0.03,-0.012,-0.049,0.008,0,-0.01,-0.135,0.033
GDE1 (UniProt Q9NZC3),0.046,-0.102,0.043,-0.064,-0.176,0.012,0.008,0.01,-0.011,–,0.033,0.063,0.077,-0.087,-0.014,–,-0.067,0.074,0.051,0.077
IDI1 isoform 2 (UniProt Q13907),-0.314 (active),0.026,0.033,-0.006,-0.003,0.007,0.024,0.039,-0.014,0.089,0.052,0.093,0.062,-0.018,0.069,0.014,-0.028,-0.063,0.045,0.057
GSE1 (UniProt Q14687),–,–,-0.063,–,–,–,0.224,–,–,–,–,–,–,0.008,0.033,–,-0.046,–,-0.066,–
FBXO9 (UniProt Q9UK97),0.124,–,-0.027,–,0.466 (active),-0.169,0.007,0.077,0.012,0.036,–,0.028,–,-0.046,-0.03,-0.151,0.079,-0.081,-0.057,-0.071
FAT1 (UniProt Q14517),0.098,0.097,-0.08,–,-0.267,0.027,0.023,-0.098,0.029,0.041,0.027,0.061,-0.054,0.144,0.026,0.061,0.009,-0.435 (active),-0.096,-0.124
GINS2 (UniProt Q9Y248),0.057,-0.021,0.29,–,-0.069,0.025,0.035,-0.089,-0.026,-0.119,-0.066,-0.036,-0.046,-0.15,0.164,0.004,0.247,0.026,0.167,0.145
GSTT1 (UniProt P30711),0.014,–,0.07,0,-0.118,-0.015,0.023,0.029,0.003,0.027,–,0.332 (active),0.19,0.002,0.1,0.19,-0.061,-0.003,0.026,0.017
HAUS4 (UniProt Q9H6D7),–,0.245,0.05,0.126,-0.103,0.024,-0.086,0.323,-0.038,-0.162,0.068,–,0.024,0.139,-0.303,0.015,-0.195,–,-0.259,0.041
GPNMB (UniProt Q14956),–,–,–,–,–,–,–,–,–,–,–,–,-0.151,–,–,–,–,–,–,–
GNL3 (UniProt Q9BVP2),–,-0.038,-0.012,-0.212,-0.12,–,0.067,0.071,–,0.061,0.126,–,-0.009,0.065,0.124,0.098,-0.053,–,–,-0.079
GREB1 (UniProt Q4ZG55),0.448,0.074,0.07,-0.023,–,–,–,–,–,–,0.121,0.163,-0.046,0.12,–,–,–,-0.007,–,-0.171
FIZ1 (UniProt Q96SL8),-0.081,0.078,0.048,–,0.117,–,0.001,-0.108,–,0.016,-0.05,0.018,-0.354,0.074,-0.251,0.024,0.017,0.044,–,–
FASTKD1 (UniProt Q53R41),-0.037,-0.011,-0.192,-0.028,–,–,0.473,–,–,0.127,0.097,0.001,0.097,-0.027,0.035,-0.284,0.12,0.037,-0.013,-0.253
GPS2 (UniProt Q13227),-0.108,0.018,–,–,-0.067,0.135,0.008,0.152,-0.044,–,-0.114,0.019,0.208,–,–,–,–,0.047,0.31 (active),-0.221
HSPA2 (UniProt P54652),-0.103,0.026,–,0.032,-0.077,–,0.005,0.076,–,–,0.011,0.123,–,–,–,–,–,-0.003,-0.025,–
"HBZ, A0A494C057",–,–,–,–,1.67,–,0.151,0.009,–,–,–,–,–,–,–,–,–,–,–,–
H3-3A (UniProt P84243),–,-0.187,0.009,–,0.098,0.179,0.035,-0.062,-0.042,–,0.082,–,–,0.038,-0.184,–,0.106,–,–,-0.066

# From the supplement of paper PMC10849652
